Bioassay records (PubChem BioAssay)
Tau ThT inhib – qHTS for Inhibitors of Tau Fibril Formation, Thioflavin T Binding. Microtubule-associated protein tau (Homo sapiens), P10636. recombinant tau K18 P301L, heparin-induced fibrillization, ThT fluorescence. Potency, µM (highest dose often 57.4 µM), actives largely listed as inhibitors. 2.1% of 270,000 active. AID 1460, 2008; note: nearly all actives have a fitted effect of over 55% in size
Target sequence (P10636 561-689 P618L limits assumed): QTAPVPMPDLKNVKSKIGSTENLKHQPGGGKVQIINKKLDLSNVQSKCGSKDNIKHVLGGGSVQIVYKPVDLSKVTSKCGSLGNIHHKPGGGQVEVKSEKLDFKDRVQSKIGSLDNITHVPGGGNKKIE
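Aggregation was driven by heparin (20 uM final) acting on recombinant tau […] bearing P301L in 100 mM sodium acetate pH 7; fibrils were detected with Thioflavin T.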
Tau fluor counter – Counterscreen qHTS for Inhibitors of Tau Fibril Formation, Fluorescence Polarization; tau K18 P301L (four-repeat tau fragment) Alexa594 fluorescence, heparin fibrillization; Potency, µM (titrated, usually from 57.7 µM); 0.93% of 280,000 active; note: nearly all actives have a fitted effect of over 55% in size
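Human K18 P301L tau (15 uM unlabeled plus 0.24 uM Alexa 594-labeled, final) in 100 mM sodium acetate pH 7 was mixed with compound and 20 uM heparin and incubated 6 hr at 37 C.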
TRb SRC2 PPI – qHTS for Inhibitors of the Interaction of Thyroid Hormone Receptor and Steroid Receptor Coregulator 2; Thyroid hormone receptor beta (Homo sapiens), P10828; AID 1469, 2008; 0.065% of 280,000 active; TRbeta-SRC2 peptide binding, fluorescence polarization; receptor liganded with 1 µM T3; Potency, µM (titrated, usually from 106 µM), hits mostly inhibitors; note: nearly all actives have a fitted effect of over 50% in size
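Fluorescence polarization of 20 nM Texas Red SRC2 peptide with 0.6 uM human TRb ligand-binding domain, in Tris buffer with 1uM T3 and 5% DMSO. Incubated 5 hr ambient; normalized to unbound and bound controls.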
Tau FP inhib – qHTS for Inhibitors of Tau Fibril Formation, Fluorescence Polarization; Microtubule-associated protein tau (Homo sapiens), P10636; K18 P301L tau heparin fibrillization, Alexa594 FP, 6 h; Potency, µM (highest dose often 57.7 µM), most hits filed as inhibitors; 0.39% of 280,000 active; note: nearly all actives have a fitted effect of over 55% in size
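Read-out: fluorescence polarization of Alexa 594-labeled tau (0.24 uM), 555 nm excitation, 632 nm emission. Mixtures held 15 uM unlabeled K18 P301L, compound and 20 uM heparin, pH 7 acetate buffer, incubated 6 hr at 37 C.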
TexasRed fluor – Total Fluorescence Counterscreen for Inhibitors of the Interaction of Thyroid Hormone Receptor and Steroid Receptor Coregulator 2; 0.29% of 280,000 active; AID 1479, 2009; TRb/SRC2 Texas Red total fluorescence interference; Potency, µM (doses to about 106 µM); active = well fitted curve in either direction with a large enough effect; inconclusive = small, poorly fitted or top-dose-only effect
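Flags fluorescent or light-absorbing compounds by total fluorescence, S + 2P, at 555 nm excitation and 632 nm emission. Mixture: 20 nM Texas Red SRC2 peptide, 0.6 uM human TRb LBD, 1 uM T3, 5% DMSO; compound exposure 5 h at ambient temperature.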
JMJD2E inh – qHTS Assay for Inhibitors of Human Jumonji Domain Containing 2E (JMJD2E); JMJD2E catalytic domain, FDH-coupled NADH fluorescence (FDH is formaldehyde dehydrogenase); Potency, µM (doses to about 57.1 µM), usual class: inhibitors; 1.6% of 230,000 active; AID 2147, 2009; active = well fitted inhibition curve with a large enough effect, not every such curve was filed as active; inconclusive = small, poorly fitted or top-dose-only effect, or another doubt; inactive = no such curve, though single readings can be large or run the other way; note: nearly all actives have a fitted effect of over 50% in size
Target sequence (B2RXH2 1-337 limits assumed): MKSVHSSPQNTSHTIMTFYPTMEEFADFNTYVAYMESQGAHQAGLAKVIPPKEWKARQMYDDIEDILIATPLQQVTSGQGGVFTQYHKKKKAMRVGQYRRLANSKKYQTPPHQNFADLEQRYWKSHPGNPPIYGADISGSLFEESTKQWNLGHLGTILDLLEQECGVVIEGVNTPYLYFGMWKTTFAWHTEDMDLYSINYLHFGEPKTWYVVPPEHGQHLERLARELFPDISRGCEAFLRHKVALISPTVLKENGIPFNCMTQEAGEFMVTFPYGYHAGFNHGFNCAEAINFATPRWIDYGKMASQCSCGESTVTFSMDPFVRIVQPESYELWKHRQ
Of the large screens only hits and unclear results are named; the others gave an inactive call; [ ] = another dose, or the depositor's remark. Most compounds without a hit are left out; they make up all but 3.5% or so of the library. Unless noted, calls come from the whole dose curve; as a rule, active = well fitted curve in the direction sought with a large enough effect; inconclusive = small, poorly fitted or top-dose-only effect, or another doubt; inactive = no such curve, though single readings can be large; an effect the other way counts as inactive or inconclusive.

CCc1cccc(C)c1NC(=O)CN1C(=O)C2(SCC(=O)N2c2cccc(F)c2)c2ccccc21 (stereo unspecified)	Tau FP inhib inconclusive, TexasRed fluor 20µM[quencher] (no result: JMJD2E inh)
O=c1cc(-c2ccccc2Cl)oc2c(NS(=O)(=O)c3cc(Cl)cc(Cl)c3O)ccc(O)c12	Tau ThT inhib 22.4µM, Tau fluor counter inconclusive, TRb SRC2 PPI inconclusive, Tau FP inhib 31.6µM, TexasRed fluor inconclusive
Cc1cccc(N2CC34C=CC(O3)C(C(=O)O)C4C2=O)c1 (stereo unspecified)	none
O=C1NC(=Nc2ccccc2)/C(=C/c2ccco2)S1	Tau ThT inhib 22µM, Tau fluor counter inconclusive, JMJD2E inh inconclusive
COc1ccc(COc2cc(-c3cccc(OC)c3)nc3ccc(NC(=O)c4ccc(Cl)cc4)cc23)cc1	Tau FP inhib 20µM, TexasRed fluor inconclusive, JMJD2E inh inconclusive
O=C1NC(=S)S/C1=C\C=C\c1ccc([N+](=O)[O-])o1	TexasRed fluor inconclusive, JMJD2E inh 20µM (no result: Tau ThT inhib)
O=C(OCc1ccc(F)cc1)c1ccc2c(c1)-c1ccccc1C2=O	Tau ThT inhib inconclusive
O=C(NNc1nc(-c2ccc(Cl)cc2)cs1)c1ccco1	Tau ThT inhib inconclusive, Tau fluor counter inconclusive
CC1=NOC(=O)/C1=C\c1ccc(-c2cccc(Cl)c2)o1	Tau ThT inhib 16µM, Tau fluor counter inconclusive
Cc1ccc(-n2c(SCC(=O)NCC3CCCO3)nnc2-c2ccoc2C)cc1 (stereo unspecified)	none
O=C(COc1ccccc1[N+](=O)[O-])N/N=C/c1ccc(OC(=O)c2ccco2)cc1	TexasRed fluor 282µM[quencher]
CCCc1cc(=O)[nH]c(Nc2cc(C)cc(C)c2)n1	Tau fluor counter inconclusive (no result: JMJD2E inh)
CC(C)c1cccc(OCCn2c(-c3ccc(Cl)cc3)nc3ccccc3c2=O)c1	none (no result: JMJD2E inh)
O=[N+]([O-])c1ccc(O)c(N=Cc2sc3ccccc3c2O)c1	Tau ThT inhib 4.47µM, Tau fluor counter inconclusive, JMJD2E inh 7.08µM
C/C(=N\NC(=O)c1cccc(N/N=C(\C)c2ccncc2)c1)c1ccncc1	Tau ThT inhib inconclusive
CCOc1cc(/C=N\Nc2nc(-c3ccc(C)cc3)c(NC(C)=O)s2)ccc1O	Tau ThT inhib 20µM, Tau fluor counter inconclusive
COc1ccc(NS(=O)(=O)c2ccc3[nH]c4c(c3c2)CCCC4)c(OC)c1	Tau fluor counter 15.8µM[quencher] (no result: JMJD2E inh)
CC(C)NC1=C(Cl)C(=O)c2ccccc2C1=O	Tau ThT inhib 25.1µM, Tau FP inhib inconclusive, JMJD2E inh inconclusive
CN1C(=O)/C(=C/c2ccc(O)c([N+](=O)[O-])c2)N(C)C1=S	Tau ThT inhib 4.5µM
CN(CC(=O)NCc1ccccc1)S(=O)(=O)c1ccc2[nH]c3c(c2c1)CCCC3	Tau fluor counter inconclusive, Tau FP inhib inconclusive (no result: JMJD2E inh)
O=C(Nc1cccc(-c2csc(Nc3cccc(C(F)(F)F)c3)n2)c1)c1cc([N+](=O)[O-])cc(C(F)(F)F)c1	Tau ThT inhib inconclusive, Tau fluor counter 2.5µM[quencher]
N#Cc1c(N)sc2c1CCCCCC2	Tau ThT inhib inconclusive, Tau fluor counter inconclusive
O=c1oc2cc(O)c(Cl)cc2c2ccccc12	none
Cc1ccc2c(c1)N(C(=O)Nc1cccc3c1CCCC3)CC(C)O2 (stereo unspecified)	Tau fluor counter inconclusive (no result: JMJD2E inh)
Oc1ccccc1N=Nc1nc(-c2ccccc2)c(-c2ccccc2)[nH]1	Tau ThT inhib 4.47µM, Tau fluor counter 11.2µM[quencher]
Cc1cc(C(=O)NCc2ccc(Cl)cc2)n(-c2ccccc2)n1	none
C/C(=N\NC(=O)c1ccncc1)c1cc2ccccc2o1	none
CC(=O)c1coc2c1cc(O)c1ccccc12	Tau ThT inhib inconclusive
C=CCNC(=S)/C(=C(/[O-])c1ccccc1Br)[n+]1ccccc1	none
O=c1ccc2ccc(O)c(O)c2o1	Tau ThT inhib inconclusive, Tau FP inhib inconclusive, TexasRed fluor inconclusive, JMJD2E inh 7.08µM
